{"source": "PubChem BioAssay (Tox21)", "note": "Inconclusive results are not listed. Entries that show only a call come without a potency. Unmarked numbers belong to inactive results. Calls of active or inactive are those of the source. Calls follow the shape of the dose curve; as a rule, active = well fitted cell-killing curve with a large enough effect in the repeat runs; inconclusive = weak or mixed curves; inactive = no such curve, though single readings can be large or run the other way. Potency is read from the fitted curve at half-maximal effect.", "data": [{"experiment": "qHTS assay to identify small molecule antagonists of the peroxisome proliferator-activated receptor delta (PPARd) signaling pathway - cell viability counter screen (AID 743213); also: nearly all actives have a fitted effect of over 50% in size", "conditions": "PPARd-bla HEK293H viability, CellTiter-Glo luminescence, 17 h; series mostly up to 62 µM", "description": "U.S. Tox21 Program National Center for Advancing Translational Sciences [NCATS] NIH Chemical Genomics Center [NCGC] U.S. Environmental Protection Agency [EPA] National Institutes of Environmental Health Sciences [NIEHS] National Toxicology Program [NTP] U.S. Food and Drug Administration [FDA] Tox21 Assay Overview: The peroxisome proliferator-activated receptors (PPARs) are lipid-activated transcription factors of the nuclear receptor superfamily with three distinct subtypes namely PPAR alpha, PPAR delta (PPARd) and PPAR gamma. All these subtypes heterodimerizes with Retinoid X receptor (RXR) and have different physiological functions. […] To identify the compounds that inhibit PPAR-delta signaling, GeneBLAzer PPAR delta UAS-bla HEK293H cell line (Invitrogen, Carlsbad, CA, USA) containing a beta-lactamase reporter gene under the control of an Upstream Activator Sequence (UAS) was used to screen the Tox21 compound library. The cytotoxicity of the Tox21 compound library against the PPARd-bla cell line was tested in parallel by measuring the cell viability using CellTiter-Glo assay (Promega, Madison, WI) in the same wells.\nTox21 Assay Protocol Summary: PPARd-bla cells were dispensed at 3000 cells/5uL/well in 1536-well black wall/clear bottom plates using a Multidrop Combi (Thermo Fisher Scientific, Waltham, MA) dispenser. After the assay plates were incubated at 37 C and 5% CO2 for 5 h, 23 nL of compounds dissolved in DMSO, positive controls or DMSO only was transferred to the assay plate by a Pintool station (Kalypsys, San Diego, CA), followed by addition of 1ul L165041 (300 nM, final concentration in the wells). The assay plates were incubated at 37 C for 17 h, and then 1 uL of LiveBLAzerTM B/G FRET substrate was added using a Bioraptr Flying Reagent Dispenser (FRD) workstation (Beckman Coulter, Indianapolis, IN, USA). The assay plates were incubated at room temperature for 2 h and fluorescence intensity was measured by an Envision plate reader (PerkinElmer, Shelton, CT). For cell viability readout that measures cytotoxicity, 3 ul/well of CellTiter-Glo reagent was added into the assay plates using a Bioraptr FRD. After 30 min incubation at room temperature, the luminescence intensity in the plates was measured using a ViewLux plate reader (PerkinElmer).", "values": [{"smiles": "CCN(CC)CCOC(=O)C(Cc1cccc2ccccc12)CC1CCCO1", "note": "(stereo not given)", "Potency": "inactive"}, {"smiles": "C=C(C)C(=O)OCCO", "Potency": "inactive"}, {"smiles": "CC/C=C\\CCOC(=O)CC", "Potency": "inactive"}, {"smiles": "C=C1[C@H]2CC[C@@H]3[C@H]2C(C)(C)CCC[C@]13C", "Potency": "inactive"}, {"smiles": "Clc1ccc2c(c1)CCc1cccnc1C2=C1CCNCC1", "Potency": "15 µM (active)"}, {"smiles": "CCCCO", "Potency": "inactive"}, {"smiles": "COC(C)(C)CCO", "Potency": "inactive"}, {"smiles": "C=CC(=O)OCCOc1ccccc1", "Potency": "inactive"}, {"smiles": "C/C=C/C(=O)CC", "viability change, negative = cytotoxic": "3.59% [at 13.7 µM]"}, {"smiles": "CCCCC", "Potency": "inactive"}, {"smiles": "O=C(NCCO[N+](=O)[O-])c1cccnc1", "Potency": "inactive"}, {"smiles": "CCOc1ccc(N=Nc2ccc(/C=C/c3ccc(N=Nc4ccc(OCC)cc4)cc3S(=O)(=O)O)c(S(=O)(=O)O)c2)cc1", "Potency": "inactive"}, {"smiles": "CN(C)CCN(Cc1ccsc1)c1ccccn1", "Potency": "inactive"}, {"smiles": "C=CCOC(=O)CCC1CCCCC1", "Potency": "inactive"}, {"smiles": "CC1(c2ccccc2)OC(C(=O)O)=CC1=O", "note": "(stereo not given)", "Potency": "inactive"}, {"smiles": "CCCn1cnc2c1c(=O)n(CCCCC(C)=O)c(=O)n2C", "Potency": "inactive"}, {"smiles": "S=C([S-])NCCNC(=S)[S-].[Mn+2]", "Potency": "inactive"}, {"smiles": "COc1cc2nc(N3CCN(C(=O)C4COc5ccccc5O4)CC3)nc(N)c2cc1OC", "note": "(stereo not given)", "Potency": "inactive"}, {"smiles": "CCO[Si](CCCCl)(OCC)OCC", "Potency": "inactive"}, {"smiles": "CNCCCCOc1ccccc1Cc1ccccc1", "Potency": "13.3 µM (active)"}, {"smiles": "CC(=O)[O][Al][O]C(C)=O", "Potency": "inactive"}, {"smiles": "COC(=O)c1ccc(I)cc1S(=O)(=O)NC(=O)Nc1nc(C)nc(OC)n1", "Potency": "inactive"}, {"smiles": "C=C(C)C(=O)OCCOCC", "Potency": "inactive"}, {"smiles": "CCC(C)c1cc(C(C)(C)C)c(O)c(C(C)(C)C)c1", "note": "(stereo not given)", "Potency": "inactive"}, {"smiles": "COCC(C)OC(C)=O", "note": "(stereo not given)", "Potency": "inactive"}, {"smiles": "OC(C#CCN1CCCC1)(c1ccccc1)c1ccccc1", "Potency": "inactive"}, {"smiles": "O=C(O)c1ccco1", "Potency": "inactive"}, {"smiles": "CCCCC(CC)COC(=O)CCCCCCCCC(=O)OCC(CC)CCCC", "note": "(stereo not given)", "Potency": "inactive"}, {"smiles": "Nc1c(CC(=O)O)cccc1C(=O)c1ccc(Br)cc1", "Potency": "inactive"}, {"smiles": "CC[N+]1(CC)CCC(=C(c2ccccc2)c2ccccc2)C1C", "note": "(stereo not given)", "Potency": "inactive"}, {"smiles": "O=[N+]([O-])c1cccc(S(=O)(=O)O)c1", "Potency": "inactive"}, {"smiles": "CC1CCC(=O)C1=O", "note": "(stereo not given)", "Potency": "inactive"}, {"smiles": "Cn1c(=O)cc(Oc2ccc(F)cc2F)c2cnc(NCC(C)(C)O)nc21", "Potency": "inactive"}, {"smiles": "CCCCOC(=O)CCCCCCCC(=O)OCCCC", "Potency": "inactive"}, {"smiles": "CC(C)(C)Cl", "Potency": "inactive"}, {"smiles": "Cc1ccc(N=Nc2c(O)c(C(=O)O)cc3ccccc23)c(S(=O)(=O)O)c1", "Potency": "inactive"}, {"smiles": "CN(C)c1ccc(/C=C/c2ccc([N+](=O)[O-])cc2)cc1", "viability change, negative = cytotoxic": "1.68% [at 6.26 µM]"}, {"smiles": "O=C1OC(CN2CCOCC2)CN1/N=C/c1ccc([N+](=O)[O-])o1", "note": "(stereo not given)", "Potency": "inactive"}, {"smiles": "CCNc1cc(O)ccc1C", "Potency": "inactive"}, {"smiles": "CNC(=O)CN(CCN(CCN(CC(=O)[O-])CC(=O)NC)CC(=O)[O-])CC(=O)[O-].O.[Gd+3]", "Potency": "inactive"}]}]}
